Source: PubChem BioAssay
USP30 inh – inhibitors of human USP30 deubiquitinase | AID 1645860 | purified USP30, Ub-rhodamine cleavage fluorescence | Q70CQ3 | inhibition, % at 25 µM | 47,000 tested, 5.3% active
USP28 block – blocks human USP28 ubiquitin-rhodamine cleavage | AID 1645857 | inhibition, % at 25 µM | Q96RU2 | purified USP28, Ub-rhodamine cleavage fluorescence, 30 min | 47,000 tested, 3% active
Target sequence (Q96RU2 whole entry, looked up): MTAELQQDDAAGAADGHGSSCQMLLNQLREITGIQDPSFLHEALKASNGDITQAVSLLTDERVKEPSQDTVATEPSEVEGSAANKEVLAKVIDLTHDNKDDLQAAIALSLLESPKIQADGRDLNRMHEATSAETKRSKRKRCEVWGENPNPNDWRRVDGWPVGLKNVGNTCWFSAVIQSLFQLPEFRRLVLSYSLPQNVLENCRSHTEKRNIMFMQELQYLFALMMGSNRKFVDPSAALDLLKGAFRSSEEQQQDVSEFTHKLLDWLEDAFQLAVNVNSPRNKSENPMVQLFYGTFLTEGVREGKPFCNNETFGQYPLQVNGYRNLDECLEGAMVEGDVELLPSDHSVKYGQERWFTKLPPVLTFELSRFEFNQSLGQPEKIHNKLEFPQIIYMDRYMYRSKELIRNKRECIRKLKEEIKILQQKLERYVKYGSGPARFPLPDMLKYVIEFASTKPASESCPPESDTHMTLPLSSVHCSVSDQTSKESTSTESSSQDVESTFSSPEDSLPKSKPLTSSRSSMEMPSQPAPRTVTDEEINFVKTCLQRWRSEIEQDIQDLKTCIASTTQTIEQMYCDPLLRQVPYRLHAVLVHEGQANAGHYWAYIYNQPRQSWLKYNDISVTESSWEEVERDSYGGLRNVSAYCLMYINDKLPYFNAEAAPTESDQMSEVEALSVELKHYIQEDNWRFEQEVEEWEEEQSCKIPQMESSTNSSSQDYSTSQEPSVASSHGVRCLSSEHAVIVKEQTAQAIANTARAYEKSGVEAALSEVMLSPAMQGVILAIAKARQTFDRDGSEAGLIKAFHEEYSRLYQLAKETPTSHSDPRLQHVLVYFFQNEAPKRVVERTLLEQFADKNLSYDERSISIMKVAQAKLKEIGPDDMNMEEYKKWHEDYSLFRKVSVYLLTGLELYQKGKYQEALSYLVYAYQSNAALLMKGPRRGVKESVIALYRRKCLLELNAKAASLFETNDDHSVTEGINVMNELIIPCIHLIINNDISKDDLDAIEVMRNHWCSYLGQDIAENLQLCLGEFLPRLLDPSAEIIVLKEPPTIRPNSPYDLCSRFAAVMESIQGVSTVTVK
USP10 block – human USP10 deubiquitinase inhibition; Q14694; purified USP10, Ub-rhodamine fluorescence, 60 min; inhibition, % at 20 µM; 47,000 tested, 1.1% active; AID 1645856
USP8 inh – human USP8 deubiquitinase inhibition | AID 1645853 | 47,000 tested, 4.2% active | P40818 | purified USP8, Ub-rhodamine cleavage fluorescence, 30 min | inhibition, % at 20 µM
OTUD3 inh – blocks human OTUD3 ubiquitin-rhodamine cleavage. purified OTUD3, Ub-rhodamine fluorescence, 2 h. inhibition, % at 25 µM. 47,000 tested, 0.7% active
USP17 inh – human USP17-like deubiquitinase inhibition | purified USP17, Ub-rhodamine cleavage fluorescence, 3 h | inhibition, % at 50 µM | 47,000 tested, 6.5% active
Hits are given with their value; – = inactive; · = no result shown. Most compounds without a hit are left out; they make up all but 13% or so of the library. Cut-off read from the data, not from the text of the source: active = inhibition above about 30%; inactive = the rest.

SMILES | USP30 inh | USP28 block | USP10 block | USP8 inh | OTUD3 inh | USP17 inh
Cc1ccc(OCC(=O)Nc2ccc3c(c2)CN(C(=O)c2ccco2)CC3)cc1 | 43 | 50 | – | 33 | – | 51
O=C(Nc1nc2ccccc2s1)c1cc2ccc3cccnc3c2[nH]1 | · | · | 35.2 | – | – | 58.5
Cc1nc2ccc(NC(=O)/C=C/c3cn(-c4ccccc4)nc3-c3cccnc3)cc2s1 | – | – | – | 38 | – | –
Cc1ccc(-c2nc(-c3ccccc3)c(S(=O)(=O)CC(=O)Nc3ccc(F)c(Cl)c3)[nH]2)cc1 | 43.8 | – | – | – | – | –
COc1cc(=O)c(C(=O)N2CCCCC2)nn1-c1ccc(C)cc1 | – | – | – | – | – | –
Cc1cccc(CC(=O)NCc2noc(-c3ccc(F)cc3)n2)c1 | – | – | – | – | – | ·
O=C(CC1CCCC1)N1CCc2sccc2C1 | – | – | – | – | – | –
COc1ccc(CCNC(=O)c2cnn(-c3ccc([N+](=O)[O-])cc3)c2C2CCNCC2)c(OC)c1 | 34 | – | – | – | – | –
CN[C@H]1CC2(CCN(C(=O)CCCn3cccn3)CC2)OC[C@]1(C)O | – | 79 | – | – | – | –
CCc1ccc(NC(=O)Cc2nnc(-c3ccc4ncccc4c3)o2)cc1 | 43.2 | – | – | 51.3 | – | 62.6
Cn1nc(C(=O)N2CCC(c3ccccc3)C2)c2c1-c1ccsc1CC2 (centres undefined) | 32 | – | – | 74 | – | 46
COC(=O)c1ccc2c(=O)n(CCCCCC(=O)NCCc3ccc(OC)c(OC)c3)c(=O)[nH]c2c1 | 46.4 | – | – | 45.7 | – | –
O=C1NC(Cc2c[nH]c3ccccc23)C(=O)NC1Cc1c[nH]c2ccccc12 (centres undefined) | – | – | – | – | – | –
O=C(NC1CS(=O)(=O)CC1O)c1ccc(-n2cccn2)c(C#Cc2ccccc2)c1 (centres undefined) | – | – | – | – | – | –
Cc1ccc(-n2ncc3c2ncn2nc(C(C)(C)C)nc32)cc1C | – | – | – | – | – | –
CC(Oc1ccc(Cl)cc1)C(=O)Nc1ccc2c(c1)CCC2 (centres undefined) | 32 | – | – | – | – | –
O=C(Nc1cccnc1)C1c2ccccc2C(=O)N(C2CCCC2)C12CCCCC2 (centres undefined) | – | – | – | 36 | – | –
COC(=O)c1ccc(O)c(O)c1 | – | – | – | – | – | –
O=C(COc1ccc(Cl)cc1)Nc1noc(-c2ccccc2)n1 | 69 | 58 | 50 | 88 | – | –
COCCN1C(=O)c2ccccc2C(C(=O)Nc2cccnc2)C12CCCCC2 (centres undefined) | – | – | – | – | – | –
COc1ccc2c(CNCCc3ccccc3)c(C(=O)O)n(Cc3ccc(F)cc3Cl)c2c1 | 30.4 | – | – | – | – | –
O=C(CCCc1ccccc1)N1CCN(c2ccc(-c3ccc4c(c3)OCO4)nn2)CC1 | 30.0 | – | – | – | – | –
Cc1ccc(Cn2cc(SCC(=O)Nc3ccc(F)cc3F)c3ccccc32)cc1 | – | – | – | – | – | 32
O=C(C=C(c1ccccc1)c1ccccc1)NCC1(c2ccccc2)CCCC1 | – | – | – | – | – | –
COc1ccccc1CNC(=O)c1noc2c1CCc1sccc1-2 | 30 | – | – | – | – | –
SMILES | USP30 inh | USP28 block | USP10 block | USP8 inh | OTUD3 inh | USP17 inh
COc1cccc2cc(C(=O)NC3CCSC3=O)oc12 (centres undefined) | – | – | – | – | – | –
O=C(COC(=O)c1ccccc1OCc1ccccc1)Nc1ccc(Cl)cc1 | 34.4 | 36.2 | – | – | – | –
Cc1cc(C)cc(NC(=O)c2cc(C(C)C)n(C3CCS(=O)(=O)C3)n2)c1 (centres undefined) | – | – | – | – | – | –
Cc1nnc(-c2ccc3ccn(CC(=O)N4CCN(c5ccccc5)CC4)c3c2)o1 | 50 | – | 47 | 96 | 73 | 93
Cc1noc(C)c1CC(=O)Nc1nnc(-c2ccc(C(C)C)cc2)s1 | – | – | – | 32.0 | – | –
CC1(C(=O)NCc2ccccc2)CCC(=O)N1Cc1ccccc1F (centres undefined) | – | – | – | – | – | –
CCN(CC)C(=O)Cn1cc(S(=O)(=O)Cc2ccccc2Cl)c2ccccc21 | – | – | – | – | – | 38
CSCC[C@H](NC(=O)OC(C)(C)C)C(=O)N1CCC(C(=O)N[C@@H](C)C(=O)Nc2ccc(F)cc2)CC1 | – | – | – | – | – | –
CC(C)(C)c1ccc(NC(=O)c2ccc3c(c2)S(=O)(=O)N=C2CCCCCN23)cc1 | – | – | – | – | – | –
O=C(COC(=O)[C@@H]1CCCN1S(=O)(=O)c1ccc(Cl)cc1)Nc1ccccc1 | – | – | – | – | – | –
Cc1ccc(OCC(=O)Nc2onc3c2CCCC3)cc1 | – | – | – | – | – | –
